The record followed here is the OligoGym collection.
Also: reference of the scale not given here.

The target of one assay is C3orf64. Put plainly: pooled miR-30 sensor sort-seq; sequence = guide strand. The following applies: shRNA.
For TTAGCATCTTCTATAGGTCTGA, the sensor-assay potency score (higher = more potent) was 0.396.
Take TTCATCTTCACAGTTGTACAGT: the sensor-assay potency score (higher = more potent) was found to be 0.304.
TATAGCTTTGTAGCTCAGCAAA: the sensor-assay potency score (higher = more potent) was -1.7.
On the same count and under the same terms, then TAGAAGACTGTTCCAATCCTTT, with -0.485; and TTAATCACAAATGCTCTCCATG, with -0.629; and TATAGGTCTGAAGTTGAGCTGA, with 0.14.
For TAAACAAGTTGGAACACTCTGG, the sensor-assay potency score (higher = more potent) was determined as 0.509.

The next assay deals with C4orf27. Described as above. Conditions: shRNA.
As for TTAGTCTCTCCTCATCACTTGC, the sensor-assay potency score (higher = more potent) was -0.932.
Sequence TTCTCTTGAGGTCAGCATCTGT showed a sensor-assay potency score (higher = more potent) of -0.164.
Consider TCTACTGGAACAACCAAGCCTG, for which the sensor-assay potency score (higher = more potent) is -0.00895.
In turn, TTATACAATTTTTCTTTGCTTC had a sensor-assay potency score (higher = more potent) of -0.21.
Regarding TTATCTACTGGAACAACCAAGC, the sensor-assay potency score (higher = more potent) was -0.86.
As for TATGTTCTCTTGACTTCTGTTT, the sensor-assay potency score (higher = more potent) is -0.298.
The sequence TATTTCTCTAAGTTTTTTCGTC showed a sensor-assay potency score (higher = more potent) of -0.0754.
TTCATCATTAGCAAACTGCACA had a sensor-assay potency score (higher = more potent) of -0.513.
On the same count and under the same terms, next, TTCTTTTCGAAGGTCACTGGAG: -0.538.
In the case of TATAATGATTTTCTACTTCTTT, the sensor-assay potency score (higher = more potent) is -0.484.
Turning to TTTATCTACTGGAACAACCAAG, the sensor-assay potency score (higher = more potent) was -0.789.
In turn, TAATGGTCTGGAACTCAGGAGG displayed a sensor-assay potency score (higher = more potent) of -0.721.
